# Screening results: PubChem BioAssay, National Center for Advancing Translational Sciences (NCATS)
# Ub-GFP proteasome – ubiquitin-GFP accumulation via proteasome inhibition; 67,000 tested, under 10 active; Ubiquitin-GFP reporter cells, proteasome inhibition, GFP fluorescence; response scale: untreated = 0%, 10 µM MG-132 = 100%; Potency, µM (highest dose often 45.9 µM), usual class: activators; active means well fitted activation curve with a large enough effect, not every such curve was filed as active; inconclusive means small, poorly fitted or top-dose-only effect, or another doubt; inactive means no such curve, though single readings can be large or run the other way
#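 Proteasome block read as GFP accumulation: ubiquitin(G76V)-GFP U2OS cells exposed to compound (2.9 nM–46 uM) for 4 hr at 37 C. Normalization used untreated cells as 0% and 10 uM MG-132 as 100%; concentration-response curves fitted.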
# Tau filament bind – binders of human tau filaments. P10636. recombinant tau filaments, thioflavin S fluorescence, 15 h; filaments grown with octadecylsulfate alongside compound. Potency, µM (highest dose often 57.1 µM). 71,000 compounds, 2% hits. AID 596;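 further: actives lower thioflavin S fluorescence by blocking filaments or displacing dye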
#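 His-tagged recombinant human tau (exons 2, 3 and 10 included), 1 uM, was induced to fibrillize by 30 uM sodium octadecylsulfate with compound present. After 15 h at 37 C, thioflavine S fluorescence (ex 450, em 510 nm) was read.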
# DNA Pol III inh – DNA polymerase III holoenzyme inhibition. reconstituted DNA polymerase III holoenzyme replication, biochemical. Potency, µM (doses to about 57.1 µM). 71,000 compounds, 0.25% hits. AID 603
#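 Reconstituted *E. coli* holoenzyme (0.35 nM Pol III, 1 nM beta, 154 nM SSB, 2 nM primase) was preincubated with compound for 15 min at RT. Synthesis on 1.4 nM ssM13Gori ran 35 min, then was stopped with PicoGreen/EDTA and read as dsDNA fluorescence.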
# 15-hLO inh – blocks human 15-lipoxygenase activity; AID 887; P16050; Potency, µM (top dose mostly 57.1 µM), hits mostly inhibitors; 74,000 compounds, 1.4% hits; purified 15hLO-1, xylenol orange hydroperoxide absorbance; further: nearly all actives have a fitted effect of over 55% in size
#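 Inhibition is scored from a chromogenic endpoint. After 15 min enzyme-compound contact, arachidonic acid (50 uM final) reacts 6 min with 40 nM 15hLO-1 at room temperature, then Fe-XO reagent is added for 30 min and absorbance ratio recorded.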
# GFP derepression – epigenetic GFP locus derepression in mouse cells; mouse C127i GFP locus derepression, cytometry, 30 h; Potency, µM (titrated, usually from 46.1 µM); 68,000 compounds, 0.09% hits
#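 Locus derepression in mouse mammary C127i cells whose integrated CMV-GFP reporter is normally silent; GFP expression after 30 h compound treatment was quantified by counting fluorescent cells.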
# HBB splicing – alters splicing of the hemoglobin beta chain; HBB splicing reporter cell assay, activation; EGFP reporter with mutant IVS2-654 intron; response scale: normalised to 500 nM splice-correcting PNA; Potency, µM (doses to about 46.1 µM), hits mostly activators; 65,000 compounds, 0.06% hits; AID 925
#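 HeLa cells stably expressing EGFP interrupted by mutant beta-globin intron 2 (IVS2-654), 500/well in 2% FCS. Treated with compound for 2 days at 37C. Splicing correction scored as total well GFP intensity (488 nm excitation, 500-520 nm emission); 500 nM antisense PNA served as control.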
# A number is an active result; i = inactive; ? = inconclusive; nt = not tested or not shown; [ ] = remark or other dose. Compounds with a hit are over-represented: about 3.2% of the library has one in this group of screens. Unless noted, the call rests on the fitted dose curve; in most records, active means well fitted curve in the direction sought with a large enough effect; inconclusive means small, poorly fitted or top-dose-only effect, or another doubt; inactive means no such curve, though single readings can be large; an effect the other way counts as inactive or inconclusive.
SMILES,Ub-GFP proteasome,Tau filament bind,DNA Pol III inh,15-hLO inh,GFP derepression,HBB splicing
CCOc1cc(N2CCOCC2)c(OCC)cc1NC(=O)CCC1CCCC1,i,i,i,i,i,i
c1ccc(-c2nc3cnccn3c2Nc2ccc3c(c2)OCCO3)cc1,i,i,i,i,i,i
COc1ccccc1CNc1ncnc2ccc(-c3ccc(N(C)C)cc3)cc12,i,2µM,i,i,i[9.22 µM],?
CCOc1cc(N2CCOCC2)c(OCC)cc1NC(=O)c1nc2nc(C)cc(C)n2n1,i,25µM,i,i,i,i
Fc1cccc(-n2c(-c3ccco3)nc3nc4ccccc4nc32)c1,nt,i,i,?,i,i[0.369 µM]
COc1ccc2[nH]c(=O)c(CN(Cc3nnnn3Cc3ccc(F)cc3)CC3CCCO3)cc2c1 (stereo unspecified),i,i,i,25.1µM,i,nt
CCCCOC(=O)C(C#N)c1nc2ccccc2nc1N1CCN(Cc2ccc3c(c2)OCO3)CC1 (stereo unspecified),i,0.398µM,i,i,i,i
Cc1ccc(NC(=O)CSC2=C(C#N)C(c3ccc4c(c3)OCO4)C3=C(CCCC3=O)N2)c(C)c1 (stereo unspecified),i,i,i,3.16µM,i,i
C=CC(=O)OCC(CO)(COC(=O)C=C)COC(=O)C=C,nt,i,i,i,nt,i
C=CCn1c(N)c(C(=O)N2CCN(C)CC2)sc1=S,i,i,i,i,i,i
Cc1cc(N)n2ncc(-c3cccc(Br)c3)c2n1,i[9.17 µM],1.58µM,i[11.4 µM],i[11.4 µM],i,i[0.0738 µM]
Cc1ccc(-n2nnnc2SCC(=O)N2c3ccccc3NC(=O)C2(C)C)cc1,i,i,i,i,i,i
c1cnc(N2CCN(Cc3ccc4c(c3)OCO4)CC2)nc1,i,?,i,i,i,i
C=CCCCC,nt,i,i,i,nt,i
COc1ccccc1N=c1oc2c(OC)cccc2cc1C(=O)NCc1ccco1,i,2.51µM,i,i,i,nt
Cc1ccc(-c2csc(NC(=O)c3ccno3)n2)cc1,i,31.6µM,i,i,i,i
CCCOC(=O)c1ccc(Oc2c(-c3ccc(O)cc3O)n[nH]c2C)cc1,i,20µM,i,?,i,i
O=c1c2ccccc2nc(SCc2nc3ccccc3s2)n1Cc1ccco1,i,i,i,i,i,i
O=c1c(O)c(-c2ccc(O)c(O)c2)oc2c(OC[C@H]3O[C@@H](O)[C@@H](O)[C@H](O)[C@@H]3O)c(O)cc(O)c12,i,?,i,nt,i[9.22 µM],nt
CCN(CC)c1ccc(NC(=O)c2cccc(C)c2OC)c(C)c1,i,25µM,i,?,i,i
